Reference: the supplement of paper PMC8728848
About 410 targets per protein were measured; listed, in parts, are those with the strongest signals and a random draw of the rest.

Experiments:
Experiment in all cases: glycan array binding signal (z-score within array); higher = stronger binding
Conditions in all cases: glycan notation: IUPAC condensed, linker removed
[1] = molecular target: GlcA3S(b1-3)Gal(b1-4)GlcNAc(b1-2)Man
Summary of the method: (§1)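 Glycan array binding is given as a within-array Z-score, which can be read as non-binding when negative. The arrays, 3228 of them, came from the Consortium for Functional Glycomics database and were retained only where the protein sequence was available. Z-scores were averaged across arrays of the same protein sequence at different concentrations or buffers and across linkers.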

[2] = molecular target: GlcNAc(a1-4)Gal(b1-3)GlcNAc
Summary of the method: as §1

[3] = molecular target: GlcNAc(b1-2)[GlcNAc(b1-4)]Man(a1-3)[GlcNAc(b1-2)Man(a1-6)]Man(b1-4)GlcNAc(b1-4)GlcNAc
Summary of the method: as §1

[4] = molecular target: GlcNAc(b1-3)Gal(b1-3)GalNAc
Summary of the method: as §1

[5] = molecular target: GlcNAc(b1-3)Gal(b1-4)GlcNAc(b1-3)Gal(b1-4)GlcNAc(b1-2)Man(a1-3)[GlcNAc(b1-3)Gal(b1-4)GlcNAc(b1-3)Gal(b1-4)GlcNAc(b1-2)Man(a1-6)]Man(b1-4)GlcNAc(b1-4)[Fuc(a1-6)]GlcNAc
Summary of the method: as §1

[6] = molecular target: GlcNAc(b1-3)Gal(b1-4)GlcNAc(b1-6)[Gal(b1-3)]GalNAc
Summary of the method: as §1

[7] = molecular target: GlcNAc(b1-3)Gal(b1-4)GlcNAc(b1-6)[GlcNAc(b1-3)]Gal(b1-4)GlcNAc
Summary of the method: as §1

[8] = molecular target: GlcNAc(b1-4)Gal(b1-4)GlcNAc
Summary of the method: as §1

[9] = molecular target: GlcNAc(b1-4)GlcNAc(b1-4)GlcNAc(b1-4)GlcNAc(b1-4)GlcNAc
Summary of the method: as §1

[10] = molecular target: GlcNAc(b1-6)GalNAc
Summary of the method: as §1

[11] = molecular target: Kdn(a2-3)Gal(b1-4)GlcNAc
Summary of the method: as §1

[12] = molecular target: Man(a1-2)Man(a1-2)Man(a1-3)Man
Summary of the method: as §1

[13] = molecular target: Man(a1-2)Man(a1-3)[Man(a1-2)Man(a1-6)]Man(a1-6)[Man(a1-2)Man(a1-2)Man(a1-3)]Man(b1-4)GlcNAc(b1-4)GlcNAc
Summary of the method: as §1

[14] = molecular target: Man(a1-2)Man(a1-6)[Man(a1-3)]Man(a1-6)[Man(a1-2)Man(a1-2)Man(a1-3)]Man(b1-4)GlcNAc(b1-4)GlcNAc
Summary of the method: as §1

[15] = molecular target: Neu5Ac(a2-3)Gal(b1-3)GalNAc(b1-3)Gal(a1-4)Gal(b1-4)Glc
Summary of the method: as §1

[16] = molecular target: Neu5Ac(a2-3)Gal(b1-3)GlcNAc(b1-6)GalNAc
Summary of the method: as §1

[17] = molecular target: Neu5Ac(a2-3)Gal(b1-3)GlcNAc6S
Summary of the method: as §1

[18] = molecular target: Neu5Ac(a2-3)Gal(b1-4)GlcNAc(b1-3)Gal
Summary of the method: as §1

[19] = molecular target: Neu5Ac(a2-3)Gal(b1-4)[Fuc(a1-3)]GlcNAc(b1-2)Man
Summary of the method: as §1

[20] = molecular target: Neu5Ac(a2-3)Gal(b1-4)[Fuc(a1-3)]GlcNAc(b1-6)[Neu5Ac(a2-3)Gal(b1-3)]GalNAc
Summary of the method: as §1

[21] = molecular target: Neu5Ac(a2-3)GalNAc
Summary of the method: as §1

[22] = molecular target: Neu5Ac(a2-6)Gal
Summary of the method: as §1

[23] = molecular target: Neu5Ac(a2-6)Gal(b1-4)GlcNAc(b1-2)[Neu5Ac(a2-6)Gal(b1-4)GlcNAc(b1-6)]Man(a1-6)[Neu5Ac(a2-6)Gal(b1-4)GlcNAc(b1-2)Man(a1-3)][GlcNAc(b1-4)]Man(b1-4)GlcNAc(b1-4)GlcNAc
Summary of the method: as §1

[24] = molecular target: Neu5Ac(a2-6)Gal(b1-4)GlcNAc(b1-3)Gal(b1-4)GlcNAc(b1-2)Man(a1-3)[Neu5Ac(a2-6)Gal(b1-4)GlcNAc(b1-3)Gal(b1-4)GlcNAc(b1-2)Man(a1-6)]GalNAc
Summary of the method: as §1

[25] = molecular target: Neu5Ac(a2-8)Neu5Ac(a2-3)Gal(b1-3)GalNAc(b1-4)[Neu5Ac(a2-3)]Gal(b1-4)Glc
Summary of the method: as §1

[26] = molecular target: Neu5Ac(a2-8)Neu5Ac(a2-3)Gal(b1-3)GalNAc(b1-4)[Neu5Ac(a2-8)Neu5Ac(a2-3)]Gal(b1-4)Glc
Summary of the method: as §1

[27] = molecular target: Neu5Gc(a2-6)Gal(b1-4)GlcNAc
Summary of the method: as §1

[28] = molecular target: Neu5Gc(a2-8)Neu5Gc(a2-3)Gal(b1-4)GlcNAc
Summary of the method: as §1

[29] = molecular target: Neu5Gc(a2-8)Neu5Gc(a2-3)Gal(b1-4)GlcNAc(b1-3)Gal(b1-4)GlcNAc
Summary of the method: as §1

[30] = molecular target: Neu5Gc(a2-8)Neu5Gc(a2-6)Gal(b1-4)GlcNAc
Summary of the method: as §1

B1: CBP21 (Serratia marcescens), O83009 (protein)
chain: MNKTSRTLLSLGLLSAAMFGVSQQANAHGYVESPASRAYQCKLQLNTQCGSVQYEPQSVEGLKGFPQAGPADGHIASADKSTFFELDQQTPTRWNKLNLKTGPNSFTWKLTARHSTTSWRYFITKPNWDASQPLTRASFDLTPFCQFNDGGAIPAAQVTHQCNIPADRSGSHVILAVWDIADTANAFYQAIDVNLSK
[1]
  glycan array binding signal (z-score): -1.64
[2]
  glycan array binding signal (z-score): 0.503
[3]
  glycan array binding signal (z-score): -0.435
[4]
  glycan array binding signal (z-score): 0.04
[5]
  glycan array binding signal (z-score): 3.08
[6]
  glycan array binding signal (z-score): -0.256
[7]
  glycan array binding signal (z-score): -1.31
[8]
  glycan array binding signal (z-score): 0.145
[9]
  glycan array binding signal (z-score): 0.729
[10]
  glycan array binding signal (z-score): -0.697
[11]
  glycan array binding signal (z-score): -0.42
[12]
  glycan array binding signal (z-score): -0.437
[13]
  glycan array binding signal (z-score): 2.53
[14]
  glycan array binding signal (z-score): 0.074
[15]
  glycan array binding signal (z-score): 1.24
[16]
  glycan array binding signal (z-score): 0.458
[17]
  glycan array binding signal (z-score): -0.561
[18]
  glycan array binding signal (z-score): -0.019
[19]
  glycan array binding signal (z-score): -1.42
[20]
  glycan array binding signal (z-score): -0.314
[21]
  glycan array binding signal (z-score): -0.582
[22]
  glycan array binding signal (z-score): 0.109
[23]
  glycan array binding signal (z-score): 0.063
[24]
  glycan array binding signal (z-score): 2.96
[25]
  glycan array binding signal (z-score): 4
[26]
  glycan array binding signal (z-score): 0.155
[27]
  glycan array binding signal (z-score): 0.755
[28]
  glycan array binding signal (z-score): -0.788
[29]
  glycan array binding signal (z-score): 0.62
[30]
  glycan array binding signal (z-score): 0.37
